Counter-ions that a name gives are not always drawn. ± gives the standard deviation of the averaged measurements.
Legend:
[1] = tested on: Saccharomyces cerevisiae BY4741 SeMeCo community; assay: mean cell size (pixel area) (pixels); higher = larger cells; details: 10 µM; 24 h; SM minimal medium
Method in brief: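 A Saccharomyces cerevisiae BY4741 community carrying four plasmids, each with a fluorescent marker and each complementing one auxotrophy, was exposed for 24 h to drug at a final 10 µM in SM medium in acoustically predosed 384-well plates. The overnight preculture (OD600 = 1.0) was diluted to OD600 = 0.3 before 70 µl was added per well. Cells were then fixed with paraformaldehyde, imaged by automated confocal microscopy and analysed in Harmony to derive mean cell pixel area per well, averaged over 3 replicates. Same SeMeCo high-content imaging drug screen: Selleck FDA-approved drugs at 10 µM, 24 h in SM medium, 384-well plates, 3 replicates.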

[2] = tested on: Saccharomyces cerevisiae BY4741 SeMeCo community; assay: z-score of subpopulation abundance vs DMSO median, subpopulation auxotrophic for M; higher = larger share of this subpopulation than in DMSO controls; details: 10 µM; 24 h; SM minimal medium; subpopulation (auxotrophy): M
Method in brief: (§1)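 Cells of a Saccharomyces cerevisiae BY4741 community, carrying four plasmids that each restored one auxotrophy and encoded a distinct fluorescent protein, were pre-grown overnight to OD600 1.0 and diluted to 0.3. A 70 µl volume was added to 384-well plates acoustically predosed with library drugs (10 µM final) and grown 24 h in minimal SM medium. After paraformaldehyde fixation, automated confocal microscopy was used, with single-auxotroph fluorescent strains for thresholds and autofluorescence correction. The abundance of each subpopulation was scored as a z-score against the vehicle-well median.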

[3] = tested on: Saccharomyces cerevisiae BY4741 SeMeCo community; assay: z-score of subpopulation abundance vs DMSO median, subpopulation auxotrophic for L; higher = larger share of this subpopulation than in DMSO controls; details: 10 µM; 24 h; SM minimal medium; subpopulation (auxotrophy): L
Method in brief: as §1

[4] = tested on: Saccharomyces cerevisiae BY4741 SeMeCo community; assay: z-score of subpopulation abundance vs DMSO median, subpopulation auxotrophic for U; higher = larger share of this subpopulation than in DMSO controls; details: 10 µM; 24 h; SM minimal medium; subpopulation (auxotrophy): U
Method in brief: as §1

[5] = tested on: Saccharomyces cerevisiae BY4741 SeMeCo community; assay: z-score of subpopulation abundance vs DMSO median, subpopulation auxotrophic for H; higher = larger share of this subpopulation than in DMSO controls; details: 10 µM; 24 h; SM minimal medium; subpopulation (auxotrophy): H
Method in brief: as §1

[6] = tested on: Saccharomyces cerevisiae BY4741 SeMeCo community; assay: z-score of subpopulation abundance vs DMSO median, subpopulation auxotrophic for LU; higher = larger share of this subpopulation than in DMSO controls; details: 10 µM; 24 h; SM minimal medium; subpopulation (auxotrophy): LU
Method in brief: as §1

[7] = tested on: Saccharomyces cerevisiae BY4741 SeMeCo community; assay: z-score of subpopulation abundance vs DMSO median, subpopulation auxotrophic for HU; higher = larger share of this subpopulation than in DMSO controls; details: 10 µM; 24 h; SM minimal medium; subpopulation (auxotrophy): HU
Method in brief: as §1

[8] = tested on: Saccharomyces cerevisiae BY4741 SeMeCo community; assay: z-score of subpopulation abundance vs DMSO median, subpopulation auxotrophic for HL; higher = larger share of this subpopulation than in DMSO controls; details: 10 µM; 24 h; SM minimal medium; subpopulation (auxotrophy): HL
Method in brief: as §1

[9] = tested on: Saccharomyces cerevisiae BY4741 SeMeCo community; assay: z-score of subpopulation abundance vs DMSO median, subpopulation auxotrophic for HLM; higher = larger share of this subpopulation than in DMSO controls; details: 10 µM; 24 h; SM minimal medium; subpopulation (auxotrophy): HLM
Method in brief: as §1

[10] = tested on: Saccharomyces cerevisiae BY4741 SeMeCo community; assay: z-score of subpopulation abundance vs DMSO median, subpopulation auxotrophic for LUM; higher = larger share of this subpopulation than in DMSO controls; details: 10 µM; 24 h; SM minimal medium; subpopulation (auxotrophy): LUM
Method in brief: as §1

[11] = tested on: Saccharomyces cerevisiae BY4741 SeMeCo community; assay: z-score of prototroph abundance vs DMSO median; higher = larger share of this subpopulation than in DMSO controls; details: 10 µM; 24 h; SM minimal medium; subpopulation (auxotrophy): Prototroph
Method in brief: as §1

[12] = tested on: Saccharomyces cerevisiae BY4741 SeMeCo community; assay: z-score of subpopulation abundance vs DMSO median, subpopulation auxotrophic for HM; higher = larger share of this subpopulation than in DMSO controls; details: 10 µM; 24 h; SM minimal medium; subpopulation (auxotrophy): HM
Method in brief: as §1

[13] = tested on: Saccharomyces cerevisiae BY4741 SeMeCo community; assay: z-score of subpopulation abundance vs DMSO median, subpopulation auxotrophic for UM; higher = larger share of this subpopulation than in DMSO controls; details: 10 µM; 24 h; SM minimal medium; subpopulation (auxotrophy): UM
Method in brief: as §1

[14] = tested on: Saccharomyces cerevisiae BY4741 SeMeCo community; assay: z-score of subpopulation abundance vs DMSO median, subpopulation auxotrophic for HUM; higher = larger share of this subpopulation than in DMSO controls; details: 10 µM; 24 h; SM minimal medium; subpopulation (auxotrophy): HUM
Method in brief: as §1

[15] = tested on: Saccharomyces cerevisiae BY4741 SeMeCo community; assay: z-score of subpopulation abundance vs DMSO median, subpopulation auxotrophic for HLUM; higher = larger share of this subpopulation than in DMSO controls; details: 10 µM; 24 h; SM minimal medium; subpopulation (auxotrophy): HLUM
Method in brief: as §1

[16] = tested on: Saccharomyces cerevisiae BY4741 SeMeCo community; assay: z-score of subpopulation abundance vs DMSO median, subpopulation auxotrophic for LM; higher = larger share of this subpopulation than in DMSO controls; details: 10 µM; 24 h; SM minimal medium; subpopulation (auxotrophy): LM
Method in brief: as §1

| SMILES | mean cell size [1] | z-score of subpopulation abundance [2] | z-score of subpopulation abundance [3] | z-score of subpopulation abundance [4] | z-score of subpopulation abundance [5] | z-score of subpopulation abundance [6] | z-score of subpopulation abundance [7] | z-score of subpopulation abundance [8] | z-score of subpopulation abundance [9] | z-score of subpopulation abundance [10] | z-score of prototroph abundance [11] | z-score of subpopulation abundance [12] | z-score of subpopulation abundance [13] | z-score of subpopulation abundance [14] | z-score of subpopulation abundance [15] | z-score of subpopulation abundance [16] |
| --- | --- | --- | --- | --- | --- | --- | --- | --- | --- | --- | --- | --- | --- | --- | --- | --- |
| CN(C)CCN1C(=O)c2cccc3cc(N)cc(c23)C1=O [Amonafide] | 12.29 ± 0.1 | 0.34 | -0.4 | -1.14 | 0.02 | -0.78 | -0.59 | -0.12 | -0.38 | 0.44 |  |  |  |  |  |  |
| CN(CCOc1ccc(NS(C)(=O)=O)cc1)CCc1ccc(NS(C)(=O)=O)cc1 [Dofetilide] | 12.4 ± 0.18 | -0.18 | -0.53 | 0.48 | -0.68 | 0.5 | 0.18 | -0.22 | -0.86 |  | 0.39 | -0.88 | 0.1 | 0.21 | -0.1 |  |
| CCCOc1ccc2[nH]c(NC(=O)OC)nc2c1 [Oxibendazole] | 12.26 ± 0.1 | 0.43 | 0.1 | 0.5 | 0.1 | 1.03 | 0.92 |  |  | 0.95 | -1.22 | 0.95 | 1.39 | 1.12 | 0.11 | 0.57 |
| COCC(=O)Nc1cc(Sc2ccccc2)ccc1N=C(NC(=O)OC)NC(=O)OC [Febantel] | 12.3 ± 0.18 | 1.45 | -0.03 | -1.73 | 0.91 | -0.37 |  | 1.03 |  | 0.02 | -0.31 | 1.62 | -0.56 | -0.11 | -0.82 | 0.89 |
| CC[C@@]1(O)C(=O)OCc2c1cc1n(c2=O)Cc2cc3cc(O)ccc3nc2-1 [(S)-10-Hydroxycamptothecin] | 12.41 ± 0.077 | 0.87 | 1.09 | -1.66 | 0.82 | -0.98 | -1.09 | 0.62 | 0.07 | 0.42 | 0.14 | 0.81 | -0.98 | -0.24 |  | 1.48 |
| C=C1CCC2C(C)(CO)C(O)CCC2(C)C1CC=C1C=COC1=O (stereo unspecified) [Dehydroandrographolide] |  | 0.35 | 1.46 | -0.43 | 0.8 | 1.6 | 0.11 | 1.67 | 0.5 | 1.23 | -0.69 | 0.87 | 0.16 | 0.26 | 0.91 | 1.74 |
| NCCc1ccc(O)c(O)c1 [Dopamine HCl] | 12.4 ± 0.15 | -0.7 | -1.11 | -0.48 | -0.34 | -0.45 | -0.79 | -1.06 | -0.89 | -0.34 | 1.09 |  | -0.71 | -0.77 | -0.04 | -0.73 |
| CCCCc1oc2ccccc2c1C(=O)c1cc(I)c(OCCN(CC)CC)c(I)c1 [Amiodarone HCl] | 11.3 ± 0.26 | 9.41 | -2.82 | -0.62 | 1.97 | -1.37 | 4.02 | 3.55 | 5.74 | 6.07 | -5.29 | 3.86 | 9.26 | 4.79 |  | 1.3 |
| CC1(C)S[C@@H]2[C@H](NC(=O)Cc3ccccc3)C(=O)N2[C@H]1C(=O)O [Benzathine penicilline] |  | -0.52 | -0.58 | -0.09 | 0.18 | -0.74 | 0.01 | -0.03 | 0.37 | -0.44 | 0.52 | -0.76 | -0.06 | -0.33 | 0.29 | -0.93 |
| CC[C@H]1OC(=O)[C@H](C)[C@@H](O[C@H]2C[C@@](C)(OC)[C@@H](O)[C@H](C)O2)[C@H](C)[C@@H](O[C@@H]2O[C@H](C)C[C@H](N(C)C)[C@H]2O)[C@](C)(O)C[C@@H](C)C(=O)[C@H](C)[C@@H](O)[C@]1(C)O [Erythromycin thiocyanate] | 12.1 ± 0.14 | 0.78 | -0.64 | 0.41 | -1.72 | -0.22 |  |  | -0.68 | -0.09 | 0.64 |  | 0.06 | -0.41 | 0 | 0.36 |
| CCCNC(C)C(=O)Nc1ccccc1C (stereo unspecified) [Prilocaine hydrochloride] | 12.28 ± 0.063 | -0.36 | 0.41 |  | -0.67 | 1.11 |  | 0.03 | -0.05 | 0.73 | -0.24 | -0.46 | 0.54 | -0.27 | 0.58 | 0.83 |
| CCN(CC)CCOc1ccc(C(=C(Cl)c2ccccc2)c2ccccc2)cc1 [Clomifene citrate] |  | 0.99 | 0.3 | 0.29 | 0.53 | 1.04 | 1.86 |  | 1.37 | 1.75 | -1.75 | 1.75 | 0.9 | 1.42 | 0.41 | 1.33 |
| O=C(O)Cc1ccccc1Nc1c(Cl)cccc1Cl [Diclofenac Sodium] | 12.7 ± 0.18 | 0.68 | -0.21 | -0.91 | -0.51 | -0.84 |  | -0.56 | -0.07 |  | 1.13 |  | -1.45 |  | -0.38 | -0.23 |
| C=CC(C)(O)CCC=C(C)C (stereo unspecified) [Linalool] |  | 0.32 | -0.24 | 1.02 | -0.37 | 0.53 | 0.69 | -0.47 | -0.24 | -0.39 | -0.57 |  | 0.7 | -0.24 | -0.32 |  |
| CCN(CC)CCOC(=O)c1ccc(N)cc1 [Procaine HCl] | 12.5 ± 0.25 | -0.44 | -0.69 |  | -0.47 | -0.34 | -0.49 | -0.7 | -0.24 | 0.14 |  | -0.71 | -0.8 |  | 0.26 | 0 |
